Measured values: PubChem BioAssay AID951 (NMMLSC, 2007)
The whole screen tested about 190,000 compounds, of which about 140 (0.074%) were called active. Cut-off read from the data, not from the text of the source: active = inhibition above about 40%. The list comes from a sample in which actives are over-represented; it also holds similar structures and randomly drawn compounds.

The compounds below were run against Bcl-2-like protein 10 (Homo sapiens) (UniProt Q9HD36) (assay: inhibitors of Bim-Bcl-B binding, primary screen, biochemical, multiplexed, human Bcl-2 family (AID 951;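 note: 0% = tracer peptide without compound and 100% = reference inhibitor peptide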)). Settings: bead-based flow cytometry, Bim peptide-Bcl-B binding; at 10 µM; stronger effect = higher value.
Chain of Bcl-2-like protein 10 (Homo sapiens) (Q9HD36 whole entry, looked up): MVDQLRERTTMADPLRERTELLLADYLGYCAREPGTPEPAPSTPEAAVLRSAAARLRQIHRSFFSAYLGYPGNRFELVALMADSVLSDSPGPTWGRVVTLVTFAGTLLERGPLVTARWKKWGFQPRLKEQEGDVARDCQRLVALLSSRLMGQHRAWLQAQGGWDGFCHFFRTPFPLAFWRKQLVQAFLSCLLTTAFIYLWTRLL

inhibition, inactive:
O=C(NNC(=O)c1ccc(Cl)cc1Cl)c1cccs1 -1%, COc1cc(NC(=O)c2ccc3c(c2)OCO3)ccc1NC(=O)c1cccs1 2%, CCN(CC)S(=O)(=O)c1ccc(N2CCCC2)c(NS(=O)(=O)c2cccs2)c1 -5%, O=C(NCCCn1ccnc1)C(=O)c1cn(CC(=O)N2CCCCCC2)c2ccccc12 0%, O=C(CN1C(=O)NC2(CCCCCC2)C1=O)NCc1cccs1 -1%, CCSC1=NCCN1C(=O)c1ccc(S(=O)(=O)N(CC)CC)cc1 -5%, CC(OC(=O)CNS(=O)(=O)/C=C/c1ccccc1)C(=O)Nc1ccc(S(=O)(=O)N2CCCC2)cc1 (configuration not stated) -8%, O=C(N/N=C/c1cc2c(cc1Br)OCO2)C1COc2ccccc2O1 (configuration not stated) 1%, Cc1ccc(C(=O)Nc2ccc(C)c(S(=O)(=O)N(C)C)c2)s1 0%, CCC1(CC)NC(=O)N(Cc2nc3ccccc3s2)C1=O -3%, COc1ccc(C(=O)Nc2sc(C)c(C)c2CN2CCOCC2)cc1 -7%, O=C(COc1ccccc1[N+](=O)[O-])NC1CC1 -4%, O=C(NCC1CCCO1)C1CCN(C2CCN(C(=O)C3CCCCC3)CC2)CC1 (configuration not stated) 0%, Cc1ccc(/C=N/NC(=O)CNC(=O)COc2ccccc2)o1 -7%, O=C(COC(=O)Cc1ccc(Br)cc1)Nc1c(F)c(F)c(F)c(F)c1F -7%, Cc1ccc2nc(Nc3ncc4c(n3)CC(C)(C)CC4=O)nc(C)c2c1 -1%, Cc1cccc(C(=O)OC(C)CN2CCN(C)CC2)c1 (configuration not stated) -4%, CCO[C@H]1OC(C(=O)N2CCN(Cc3ccccc3)CC2)=C[C@@H](c2cn(C(C)=O)c3ccccc23)[C@@H]1CCCO -3%, Cc1ccn(-c2cccc(-n3ccc(C)n3)n2)n1 0%, Cc1cc(N2CCOCC2)nc2ccc(NC(=S)N3CCN(Cc4ccccc4)CC3)cc12 -4%, CC1CCCC(NC(=O)COC(=O)[C@@H]2CC(O)CN2S(=O)(=O)c2ccc3c(c2)OCCO3)C1C (some centres not stated) -1%, CCN(C(=O)CSc1nc2ccccc2n1CC)C1CCS(=O)(=O)C1 (configuration not stated) -1%, COc1cccc(C2c3[nH]c4ccccc4c3CCN2Cc2cccc(C)n2)c1 (configuration not stated) -3%, O=C(CCC(=O)c1cccs1)NC1CCCCCC1 -1%, O=C(CCc1ccccc1)Nc1ccc(NC(=O)C2CCCCC2)nc1 0%, O=C(CNC(c1ccccc1)c1ccccc1)Nc1ccc(F)cc1 -8%, COc1cc(C(=O)N[C@@H](C)C(=O)NCc2ccco2)cc(OC)c1OC 1%, CC(C)(C)NC(=O)COC(=O)c1cc(Cl)ccc1[N+](=O)[O-] 0%, COc1ccc(-c2nn(-c3ccccc3)cc2/C=C\C(=O)N2CCOCC2)cc1[N+](=O)[O-] -1%, Cc1cc(C(=O)N/N=C/c2ccc(O)c([N+](=O)[O-])c2)c(C)n1-c1ccc(F)cc1 10%, COC(=O)c1ccc(C(NC(=O)OCc2ccccc2)/C(C)=C/[C@@H](C)C(=O)NCc2ccc(OC)c(OC)c2)cc1 (some centres not stated) -7%, COc1ccc(C2OCC3(CO2)SC(=O)NC3=O)cc1OC (configuration not stated) -1%, OCCC1CN(Cc2cccn2-c2nccs2)CCN1CCc1ccccc1 (configuration not stated) -1%, OCCNCCOc1ccc(Cl)c(Cl)c1 -5%, CC(=O)NS(=O)(=O)c1ccc(NC(=O)C2C3C=CC(C3)C2C(=O)O)cc1 (configuration not stated) -5%, O=C(Nc1ccc2c(c1)CCC2)c1ccc(Br)s1 0%, Cc1ccccc1NCC(=O)N/N=C\c1ccc([N+](=O)[O-])s1 -3%, CC(=O)NS(=O)(=O)c1ccc(NC(=S)NC(=O)C(C)(C)C)cc1 -4%, CC(C)(C)NC(=O)NC(=O)CN1CCC(Cc2ccccc2)CC1 -1%, O=C(O)CC1S/C(=N\N=C/c2ccccc2O)N(c2ccc(O)cc2)C1=O (configuration not stated) -5%, C=CCNC(=O)c1ccccc1NC(=O)c1ccc(Cl)c(S(=O)(=O)Nc2cccc(C)c2C)c1 -5%, CCCN(CCC)c1c([N+](=O)[O-])c(=O)oc2ccccc12 32%, CC(=O)c1ccccc1NC(=O)CC1(CC(=O)O)CCCCC1 -1%, CCOc1cc(N2CCOCC2)c(OCC)cc1NC(=O)c1cc(C)nc2ccccc12 -6%, Cc1c(C(=O)NC(=S)NCc2cccnc2)oc2ccccc12 -9%, S=c1nc(C23CC4CC(CC(C4)C2)C3)nc2sccn12 2%, Cn1ncc2c(NNC(=O)Cc3cccc4ccccc34)ncnc21 -3%, O=C(O)c1ccc(NS(=O)(=O)c2ccc3c(c2)C(=O)c2cc(S(=O)(=O)Nc4ccc(C(=O)O)cc4)ccc2-3)cc1 -6%, C=CCn1c(CCNC(=O)c2ccccc2F)nnc1SCC(=O)Nc1ccc(OC)cc1 0%, CCOc1ccc(NC(=O)CN(C)CC(=O)NC(C)c2ccccc2)cc1OCC (configuration not stated) -4%, C=CCc1ccccc1OCC(=O)N/N=C/c1ccccc1OCC -9%, COCCN(Cc1nc(-c2ccc(C(F)(F)F)cc2)no1)C(C)C -5%, CN1CCN(C(=O)CCc2ncc(C(F)(F)F)cc2Cl)CC1 -8%, COC(=O)c1sc2[nH]c(=S)n(N)c(=O)c2c1C -22%, CCCCN1C(=O)c2ccc(C(=O)Nc3ccc(S(=O)(=O)N(C)C)cc3)cc2C1=O 0%, Cc1c(Br)c([N+](=O)[O-])nn1CC(=O)Nc1sc2c(c1C(=O)OC(C)C)CCC(C)C2 (configuration not stated) 2%, O=C(CC1NCCc2ccccc21)Nc1cccc(Cl)c1 (configuration not stated) -1%, Cc1cccc(-n2c(SCC(=O)Nc3cccc(S(=O)(=O)NC4=NCCCCC4)c3)nc3ccccc3c2=O)c1C -4%, COc1ccc(C(=O)NCC(=O)N/N=C/c2ccc([N+](=O)[O-])s2)cc1OC -2%, COC(=O)c1onc(-c2c(OC)cc(OC)cc2OC)c1C(=O)OC -1%, CC(=O)Nc1cccc([N+](=O)[O-])c1 -4%, CCOc1ccc2nc(NC(=O)c3cc([N+](=O)[O-])ccc3N3CCOCC3)sc2c1 -3%, O=C(NC(=S)NC1CCSC1=O)c1ccccc1F (configuration not stated) -3%, O=C(C(Cl)Cl)N1CCN(c2ccccn2)CC1 -1%, C/C(=N/NC(=O)CSc1ccccn1)c1ccc([N+](=O)[O-])cc1 -2%, O=[N+]([O-])c1ccc(N/N=C2/CCCCC2c2ccccn2)c([N+](=O)[O-])c1 (configuration not stated) -11%, COC(C(=O)NCc1ccccc1C)c1ccccc1 (configuration not stated) -11%, Cc1cccc(C(=O)N2CCC(c3nc4ccccc4s3)CC2)c1 -2%, O=[N+]([O-])c1cccc(/C([O-])=C(/C(=S)Nc2ccccc2F)[n+]2ccccc2)c1 -16%, Cc1cc(Cl)ccc1OCc1nc(-c2ccncc2)no1 -5%, CCOC(=O)C(C)Oc1cccc2c(=O)n(CC(=O)NCCc3ccc(OC)c(OC)c3)ccc12 (configuration not stated) -3%, Cc1cccc(NC(=S)N(CCN(C)C)C(C)c2ccco2)c1 (configuration not stated) 0%, CCOCC(=O)Nc1ncc(S(=O)(=O)c2ccc([N+](=O)[O-])cc2)s1 3%, NS(=O)(=O)c1ccc(NC(=S)Nc2ccc(Br)c(Cl)c2)cc1 -9%, COC(=O)C1CCN(C(=O)c2cc(=O)[nH]c3ccccc23)CC1 -1%, O=C(CSc1nncn1-c1cccnc1)N1CCOCC1 -6%

inhibition, active:
CCOc1ccccc1/C=N/NC(=O)CNC(=O)COc1ccccc1 74%
